Assay results: PubChem BioAssay (NCI)
The panel holds about 79,000 compounds, 15% with a hit somewhere; the sample as a whole holds those more often. Activity calls are given as the source filed them. Cut-off read from the data, not from the text of the source: active = growth inhibition above about 70%; inactive = the rest.

How the values were obtained:
[1] = NCI Yeast Anticancer Drug Screen. Data for the rad50 strain (AID 155);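 note: 0% = growth of vehicle-only cultures of the same strain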; settings: S. cerevisiae rad50 strain growth inhibition; at 50.0 µM; hits give high values
Method in brief: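 DNA repair mutant yeast, compound exposure, growth read-out; inhibition is taken relative to vehicle.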

[2] = NCI Yeast Anticancer Drug Screen. Data for the mec2-1 strain (AID 157); settings: S. cerevisiae mec2-1 strain, at 50.0 µM, hits give high values
Method in brief: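 Cells of the genetically defined mec2-1 yeast strain are incubated with test compound. Inhibition of growth is calculated against vehicle-treated controls.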

[3] = NCI Yeast Anticancer Drug Screen. Data for the sgs1 mgt1 strain (AID 161);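 note: 0% = growth of cultures given vehicle only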; settings: S. cerevisiae sgs1 mgt1 strain, at 50.0 µM, hits give high values
Method in brief: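 Inhibition of yeast growth, normalised to vehicle-treated controls, is reported for a strain bearing genetic alterations in DNA damage repair.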

[4] = NCI Yeast Anticancer Drug Screen. Data for the cln2 rad14 strain (AID 165);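 note: 0% = growth equal to vehicle treated cultures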; settings: S. cerevisiae cln2 rad14 strain, at 50.0 µM, hits give high values
Method in brief: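 The screen exposed genetically defined yeast (cln2 rad14) to test compounds and scored growth inhibition relative to vehicle-treated controls.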

[5] = NCI Yeast Anticancer Drug Screen. Data for the bub3 strain (AID 167); settings: S. cerevisiae bub3 mutant strain, at 50.0 µM, hits give high values
Method in brief: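 In this screen, a yeast mutant lacking normal mitotic checkpoint function is challenged with compound. Relative growth versus vehicle gives the inhibition value.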

[6] = NCI Yeast Anticancer Drug Screen. Data for the mlh1 rad18 strain (AID 175); settings: S. cerevisiae mlh1 rad18 strain growth inhibition; at 50.0 µM; hits give high values
Method in brief: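 Compound-treated yeast growth, normalised to vehicle controls. Strain bears defined DNA repair mutations.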

Measured: growth inhibition

CCOC(=O)c1ccc(N2C(=S)N(C(=O)c3ccccc3)C(=Nc3ccccc3)C2=Nc2ccccc2)cc1
inactive: [1] 11.2% | [2] 3.15% | [3] 5.25% | [4] 1.35% | [5] 3.85% | [6] -37.4%

CN(C)/C=N/c1nc2ncn(CCOC(=O)c3ccccc3)c2c(=O)[nH]1
inactive: [1] -20.6% | [2] -24.6% | [3] 11.3% | [4] 10.6% | [5] -11.4% | [6] -20.9%

CC(=O)OCC(OC(C)=O)C(OC1OC(COC(C)=O)C(OC(C)=O)C(OC(C)=O)C1OC(C)=O)C(OC(C)=O)c1cnn(-c2ccccc2)n1 (centres undefined)
inactive: [1] -10.7% | [2] -0.1% | [3] -8.15% | [4] -19.4% | [5] -2.65% | [6] -5.75%

CC(C(/C=N/NC(N)=S)=N/NC(N)=S)N1C(=O)c2ccccc2C1=O (centres undefined)
inactive: [1] 3.75% | [2] -11.2% | [3] -16.9% | [4] -5.1% | [5] 2.45% | [6] 23.9%

Cc1ccccc1NC(=O)/C(C#N)=N\Nc1nc[nH]c1C(N)=O
inactive: [1] -33.7% | [2] -22.6% | [3] -11.8% | [4] 6.2% | [5] -45.9% | [6] 13.1%

COc1ccc(CCNC(=S)NCCc2ccc(OC)cc2)cc1
inactive: [1] 11.8% | [2] 12.8% | [3] -1.4% | [4] -28% | [5] -7.25% | [6] -21%

CC1OC2CC(O)C1(O)C1=C2C(O)=C(C(N)=O)C(=N)C1=O (centres undefined)
inactive: [1] 12.3% | [2] -15.6% | [3] 19.4% | [4] 6.8% | [5] 5.35% | [6] -21.4%

CC1/C(=N/Nc2ccc([N+](=O)[O-])cc2)CC2C3(C)CCC2(C(C)C(=O)O)C(=O)C13 (centres undefined)
inactive: [2] 33.4% | [4] 45.7% | [5] 44.8%
active: [1] 78% | [3] 83.5% | [6] 88.7%

CC(=O)NNc1nc(C)c(C(/C=C/c2ccc(/C=C/C(=N\NC(=O)c3ccncc3)c3sc(NNC(C)=O)nc3C)cc2)=N/NC(=O)c2ccncc2)s1
inactive: [1] -16.6% | [2] -7.35% | [3] -8.95% | [4] 12.7% | [5] 1.4% | [6] -13.3%

COc1ccc(C(C)=O)c(O)c1OC
inactive: [1] -3.3% | [2] 4.7% | [3] 9.1% | [4] -3.35% | [5] -3.1% | [6] 3%

CCc1ccccc1-n1[nH]c(C)c(C=N)c1=O
inactive: [1] -8.2% | [2] -18.1% | [3] -18.2% | [4] -14.1% | [5] -16.7% | [6] -8.15%

CCN(CC)[Si](C)(C)C
inactive: [1] -24.1% | [2] -0.2% | [3] -9.25% | [4] -6.65% | [5] -21.8% | [6] -24.4%

CC1(C(=O)O)CCCCCCC1O (centres undefined)
inactive: [1] 10.2% | [2] 9.55% | [3] -2.55% | [4] 8.1% | [5] -6.1% | [6] -7.9%

COc1ccc(CCn2cnn3c(=O)c4ccccc4nc3c2=O)cc1OC
inactive: [1] -24% | [2] -29.9% | [3] -9.1% | [4] -0.8% | [5] -17.4% | [6] -20.9%

O=C(CN1C(=O)c2ccccc2C1=O)OC1C=CCCC1 (centres undefined)
inactive: [1] 12.2% | [2] 0.65% | [3] 1.5% | [4] 18.7% | [5] 9.6% | [6] 10.3%

Nc1nnc(CCC(=O)Nc2cccc(C(F)(F)F)c2)n1N
inactive: [1] 4.85% | [2] 5.6% | [3] 7.3% | [4] -27.9% | [5] 9.65% | [6] 1.55%

CC(=O)N(CCCCNC(=O)C(F)(F)F)CCCNC(=O)C(F)(F)F
inactive: [1] 2.7% | [2] -6.5% | [3] 6.55% | [4] 5.15% | [5] -26.8% | [6] -58.5%

Nc1cccc2c1CCC=C2
inactive: [1] -0.05% | [2] -6.5% | [3] -3.55% | [4] -6% | [5] 7.6% | [6] -1.9%

CC(=O)Oc1c(Cl)c(Cl)c(C#N)c(Cl)c1C#N
inactive: [1] 30.4% | [2] 1.7% | [3] 26.2% | [4] 10.8% | [5] 8.8% | [6] 26.1%

O=[N+]([O-])c1ccc(NC(c2ccccc2)c2ccc3cccnc3c2O)cc1 (centres undefined)
inactive: [1] -6.35% | [2] -20.1% | [3] 0.2% | [4] -15.3% | [5] -2.75% | [6] -10.3%

COC(=O)NC1C(C)OC(OC2C/C=C(/C)C3C=CC4C(OC5CC(OC6CCC(OC7CC(O)C(OC8CCC(O)C(C)O8)C(C)O7)C(C)O6)C(OC(C)=O)C(C)O5)C(C)CC(C)C4C3(C)/C(O)=C3/C(=O)OC4(CC(C=O)=CC(O)C4/C=C\2C)C3=O)CC1(C)[N+](=O)[O-] (centres undefined)
inactive: [1] 21.1% | [2] 20.9% | [3] 22.2% | [4] 25.6% | [5] 22.9% | [6] -38%

O=C1Cc2ccccc2C(=O)N1
inactive: [1] 23% | [2] 22.3% | [3] 27.3% | [4] 7.4% | [5] 4.8% | [6] 16.4%

CCCC(=O)OCCc1ccccc1
inactive: [1] 12.8% | [2] 10.3% | [3] 16.4% | [4] -65.5% | [5] 5.1% | [6] -26%

CCOC(=O)N1CCN(C(=O)OCC)C(C)C1 (centres undefined)
inactive: [1] 4.45% | [2] -0.7% | [3] -8.8% | [4] -20.1% | [5] 6.35% | [6] -8.6%

C1=C(c2ccccc2)OC(c2ccccc2)=C(c2ccccc2)[P+]1(c1ccccc1)c1ccccc1
active: [1] 99.5% | [2] 99.7% | [3] 99.7% | [4] 99.7% | [5] 99.5% | [6] 99.5%

C[C@@]12CCC[C@H]1[C@@H]1CC=C3C[C@@H](S)CC[C@]3(C)[C@H]1CC2
inactive: [1] -6.75% | [2] 4.5% | [3] -3.25% | [4] -31.1% | [5] -6.9% | [6] -13.7%

CN(C)c1ccc2c(c1)C(O)c1ccccc1-2 (centres undefined)
inactive: [1] -7.3% | [2] -6.55% | [3] 1.1% | [4] -0.65% | [5] 19.4% | [6] 0.7%

COC1(OC)C2(Cl)C(Cl)=C(Cl)C1(Cl)C1CCCCCC12 (centres undefined)
inactive: [1] -4.95% | [2] 2.8% | [3] 1.85% | [4] -60.7% | [5] -8.4% | [6] 8.15%

O=c1[nH]c(=O)n(C2OC(CO)C(O)C2O)cc1I (centres undefined)
inactive: [1] -10.2% | [2] -9.95% | [3] -6.9% | [4] 15.2% | [5] 5.6% | [6] -13.8%

CCn1c(C)nc([N+](=O)[O-])c1Sc1ncc[nH]1
inactive: [1] -7.8% | [2] 0.7% | [3] -11.4% | [4] 27.8% | [5] 10.2% | [6] -3.35%

COC1=C(OC)C(=O)C(Sc2ccc3ccccc3c2)=C(Cl)C1=O
active: [1] 95.2% | [2] 94.2% | [3] 93.8% | [4] 94.4% | [5] 91.7% | [6] 91.1%

COc1cc(-c2c(C)oc(C)c2C(C)=O)ccc1OCc1ccccc1
inactive: [1] 9.6% | [2] -1.95% | [3] -9.1% | [4] 11.8% | [5] 14.8% | [6] 14.4%

O=C1CSC(=S)N1N1C(=O)CSC1=S
inactive: [1] -24.8% | [2] -7.8% | [3] -21.5% | [4] -12.3% | [5] 5.55% | [6] -12.4%

COC(=O)c1nnn(CCc2c[nH]c3ccccc23)c1C(=O)OC
inactive: [1] -10.8% | [2] 4% | [3] -11.3% | [4] -11.6% | [5] 19.8% | [6] -24.7%

Cn1c(=O)c2[nH]c(=S)[nH]c2n(C)c1=O
inactive: [1] -5.85% | [2] -20.7% | [3] -3% | [4] 11.1% | [5] -18.2% | [6] -4.75%

COC(=O)c1ccccc1N(C)C(=O)c1cc(OC)c(OC)c(OC)c1
inactive: [1] -27.4% | [2] -37% | [3] -5.75% | [4] -11.1% | [5] -19.4% | [6] -8.85%

Cn1nnnc1NN(c1nnnn1C)C1C=CCC=C1
inactive: [1] 6.4% | [2] -6% | [3] 0% | [4] -18% | [5] 1.95% | [6] -10.7%

O=C1C(Cl)C(c2cccc(O)c2)N1n1cnc2ccccc2c1=O (centres undefined)
inactive: [1] -25.1% | [2] -4.15% | [3] -7.5% | [4] -8% | [5] -19.4% | [6] -0.95%

NC(N)=NC(N)=Nc1ccc(C(=O)O)cc1
inactive: [1] -7.4% | [2] 5.95% | [3] -26.8% | [4] -29.2% | [5] -68% | [6] -4%
